Values joined by “and” are separate entries in the source; they are usually repeats but may differ in a detail not shown here. Equal values may be shown once. The campaign covered roughly 16,000 compounds. About 4,000 (25%) were called active. Not shown: some 26% with an inconclusive outcome. Only a sample is shown. Unmarked numbers belong to inactive results. Calls come from the whole dose curve; as a rule, active = well fitted curve in the direction sought with a large enough effect; inconclusive = small, poorly fitted or top-dose-only effect, or effect the other way; inactive = no such curve, though single readings can be large or run the other way.
% is set by controls: 0 for no effect and ±100 for the full control effect.

For the experiment, the target named is Cytochrome P450 2C9 (Homo sapiens) (UniProt P11712). Nature of the experiment: Cytochrome panel assay with activity outcomes. The conditions noted are these: recombinant CYP, pro-luciferin dealkylation, luminescence, p450-cyp2c9; series mostly up to 57.1 µM; activity, negative = inhibition: at the top concentration.
Chain of Cytochrome P450 2C9 (Homo sapiens) (P11712 whole entry, looked up): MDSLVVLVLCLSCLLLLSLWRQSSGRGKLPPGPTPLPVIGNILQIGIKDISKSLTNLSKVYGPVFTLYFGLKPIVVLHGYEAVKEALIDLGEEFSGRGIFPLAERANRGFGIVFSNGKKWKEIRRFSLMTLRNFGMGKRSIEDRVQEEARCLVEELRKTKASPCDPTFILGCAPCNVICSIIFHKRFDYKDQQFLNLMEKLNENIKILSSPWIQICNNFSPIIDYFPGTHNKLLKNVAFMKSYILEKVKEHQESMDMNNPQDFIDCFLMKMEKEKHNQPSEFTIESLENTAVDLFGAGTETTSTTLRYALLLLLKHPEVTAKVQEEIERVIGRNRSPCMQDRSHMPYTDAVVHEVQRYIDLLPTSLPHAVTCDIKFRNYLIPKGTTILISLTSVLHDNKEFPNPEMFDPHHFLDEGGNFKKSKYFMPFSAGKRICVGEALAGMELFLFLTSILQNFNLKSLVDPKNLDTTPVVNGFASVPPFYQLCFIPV
For `CN(Cc1ccco1)c1cc(-c2ccc3c(c2)OCO3)ncn1`, the “activity, negative = inhibition” value was -13% [at 2.29 µM].

For `C[C@@H]1CCC[C@H](C)N1NC(=O)c1ccc(Cl)c(S(N)(=O)=O)c1`, the activity, negative = inhibition was 11.9% [at 25.6 µM].

The term AC50 denotes the concentration at which the activity in the assay is half-maximal. Consider `COc1ccc(-c2nnn(CC(=O)NCCc3c[nH]c4ccccc34)n2)cc1OC`, for which the AC50 was 4.47 µM (active).

Turning to `CCCCc1nc(SCC(=O)Nc2ncccn2)n[nH]1`, the “activity, negative = inhibition” value is -1.7%. In the case of `CSC1=N/C(=C\c2ccc(C)cc2)C(=O)S1`, the AC50 is 22.4 µM (active). On to `CCCCC(=O)Nc1cc(OCC)c(NC(=O)c2ccccc2[N+](=O)[O-])cc1OCC`, for which the “activity, negative = inhibition” value was -12.6%. Take `C[C@@H](C(=O)O)c1ccc(-c2ccccc2)c(F)c1`: the AC50 is 10 µM (active). In the case of `CC(C)CO/N=C1/C[C@@H](O)[C@@H](O)[C@@H]2[C@@H]3C(=O)N([C@@H](C)c4ccccc4)C(=O)[C@H]3CC[C@H]12`, the activity, negative = inhibition is -8.59% [at 11.4 µM]. For `c1ccc(-c2nnc(SCc3nc4ccccc4[nH]3)n2Cc2ccco2)cc1`, the half-maximal activity concentration (AC50) is 6.31 µM (active).

For the compound `O=C(O)CN(CCN(CC(=O)O)CC(=O)O)CC(=O)O.[Cu]`, the activity, negative = inhibition was 4.98% [at 11.4 µM]. With `O=S(=O)(c1ccc(Cl)s1)N1CCc2ccccc2C1`, the half-maximal activity concentration (AC50) is 28.2 µM (active). In the case of `O=C(O)CNc1ccc(C(=O)O)cc1`, the activity, negative = inhibition was 3.72% [at 11.4 µM]. Same read-out and setting: the same measure for `NC(N)=NNC(=O)C(=O)O`: -4.6% [at 11.4 µM]; for `COc1ccc(CNc2ncncc2-c2ccccc2CN(C)C)c(OC)c1`: -5.35% [at 2.29 µM]; for `OC[C@@H](O)CN1CCN(c2ccccc2)CC1`: 5.85% [at 25.6 µM]. As for `Cc1cc(Cl)ccc1NC(=O)CN1CCC(C(O)(c2ccccc2)c2ccccc2)CC1`, the AC50 was 7.08 µM (active). On to `CC(=O)NCCNc1cc(-c2ccccc2C(F)(F)F)ncn1`, for which the activity, negative = inhibition is -3.9% [at 2.29 µM].

In the case of `COc1ccccc1NC(=O)CCc1c(C)[nH]c(=O)c(C#N)c1C`, the “activity, negative = inhibition” value is -3.94%. For `Cc1cc2c(c(=O)o1)[C@H](O)[C@H]1O[C@@H]1C2=O`, the activity, negative = inhibition is 10.8% [at 11.4 µM]. Take `Cc1cccc(-c2noc(-c3cc4ccccc4oc3=O)n2)c1`: the “activity, negative = inhibition” value is -11.5%.

Take `Cn1c(OCc2ccc3c(c2)OCO3)nc2c1c(=O)n(Cc1ccc(Cl)c(Cl)c1)c(=O)n2C`: the AC50 was 2.51 µM (active). Still for that read-out and setting: under `Cc1cc(OC(=O)c2ccccc2Br)cc(=O)n1C` stands “inactive”. `Cc1cn(CC[C@H](N)C(=O)O)c(=O)[nH]c1=O`: the “activity, negative = inhibition” value was 23.1% [at 11.4 µM]. With `CCN1CCN(c2nc(C)c3c(n2)CCCC3=O)CC1`, the “activity, negative = inhibition” value is 11.9%. On to `COc1ccc(N(CC(=O)NCc2cccc(OC)c2)S(=O)(=O)c2c(C)noc2C)cc1`, for which the AC50 was 7.94 µM (active). Take `O=C(N/N=C/c1ccc(Cl)cc1Cl)Nc1ccccc1`: the “activity, negative = inhibition” value is -15.9%.

For `CN1CCc2cc(Cl)c(O)cc2[C@@H](c2ccccc2)C1`, the “activity, negative = inhibition” value is 18.4%. In the case of `COCCCNC(=O)c1c(N)n(/N=C/c2ccccn2)c2nc3ccccc3nc12`, the concentration at half-maximal activity (AC50) was 5.62 µM (active).

Regarding `COC(=O)Cc1cc(=O)n2[nH]c(C)c(-c3ccccc3)c2n1`, the “activity, negative = inhibition” value was 3.63%. With `O=C=Nc1ccc(Cc2ccc(N=C=O)cc2)cc1` (tested in a mixture with another compound), the activity, negative = inhibition was 2.55% [at 11.4 µM].

In the case of `O=S(=O)(c1cnccc1N1CCN(CCO)CC1)N1CCCC1`, the activity, negative = inhibition was 8.09% [at 11.4 µM]. On to `CC(C)NC(=O)N1CCC2(CC1)CCN(C(=O)c1ccco1)CC2`, for which the “activity, negative = inhibition” value was 5.65%. Regarding `CC(=O)OC[C@H]1O[C@@H](O/N=C(\C)CCC(=O)OC[C@@H]2O[C@H](C#Cc3ccccc3)C=C[C@@H]2Oc2ccc(C)cc2)[C@H](OC(C)=O)[C@@H](OC(C)=O)[C@H]1OC(C)=O`, the activity, negative = inhibition was -6.45% [at 11.4 µM]. Still for that read-out and setting: under `CN(Cc1ccco1)c1cc(-c2cccnc2)ncn1` stands 2.79% [at 2.29 µM]; under `O=c1cc(N2CCOCC2)oc2c(-c3ccccc3)cccc12`, -20%.

With `Cc1nn(-c2ccc(F)cc2)c(C)c1NS(=O)(=O)c1ccc2ccccc2c1`, the AC50 was 12.6 µM (active). Turning to `COCCn1c(=O)c(-c2ccc(OC)cc2)nc2cnc(Nc3cccc(OC)c3)nc21`, the “activity, negative = inhibition” value is -14.5%. Regarding `Clc1ccc(Sc2cc(N3CCOCC3)nc(-c3ccccc3)n2)cc1`, the AC50 was 10 µM (active). In the case of `CN(C)CCCN1c2ccccc2Sc2ccc3ccccc3c21`, the activity, negative = inhibition is -11.1% [at 11.4 µM]. With `C/C=C\C[C@@H](C)[C@@H](O)[C@H]1C(=O)N[C@@H](CC)C(=O)N(C)CC(=O)N(C)[C@@H](CC(C)C)C(=O)N[C@@H](C(C)C)C(=O)N(C)[C@@H](CC(C)C)C(=O)N[C@@H](C)C(=O)N[C@H](C)C(=O)N(C)[C@@H](CC(C)C)C(=O)N(C)[C@@H](CC(C)C)C(=O)N(C)[C@@H](C(C)C)C(=O)N1C`, the “activity, negative = inhibition” value is -1.45%. For the compound `CC(=O)NCCNc1nc(-c2cccc(NS(C)(=O)=O)c2)nc2ccccc12`, the activity, negative = inhibition is -9.35% [at 2.29 µM]. The same measure, in the same setting: the same measure for `Cc1cc(C)nc(SCC(=O)Nc2ccccc2[N+](=O)[O-])n1`: -21.1%. With `Cc1ccc(-n2ncc3c2ncn2nc(-c4ccco4)nc32)c(C)c1`, the “activity, negative = inhibition” value was -11.5%.

As to `COc1ccc(CCNC(=O)C2CCN(S(=O)(=O)c3cccc4nsnc34)CC2)cc1OC`, the “activity, negative = inhibition” value was -28.5%.

As for `CCOc1c(OC(C)=O)ccc(/C=C2\N=C(SCC)SC2=O)c1[N+](=O)[O-]`, the concentration at half-maximal activity (AC50) was 5.62 µM (active). The same measure, in the same setting: under `O=C(Cc1ccc(-n2c(=O)[nH]c3ccccc3c2=O)cc1)N1CCN(c2cccc(Cl)c2)CC1` stands 3.55 µM (active). Turning to `COC(=O)C1=C(C)NC2=C(C(=O)CCC2)C1c1cn(Cc2ccc(Cl)cc2Cl)nc1-c1ccccc1` (stereo not given), the AC50 was 1 µM (active).

In the case of `COc1ccccc1NC(=S)NNC(=O)c1c(Cl)c(C)nn1C`, the concentration at half-maximal activity (AC50) was 3.55 µM (active). Take `CCCOc1ccc(C(=O)NNC(=S)NC(=O)c2cc(-c3ccccc3)nc3ccccc23)cc1`: the AC50 was 2.51 µM (active). As to `Cc1ccc(C)n1C(Cc1ccccc1)C(=O)O` (stereo not given), the AC50 was 31.6 µM (active). As to `Cc1noc(C)c1-c1cncnc1NC1CC1`, the activity, negative = inhibition was 4.67% [at 2.29 µM]. Still for that read-out and setting: under `Cn1c(=O)c(-c2ccc(Cl)cc2)nc2cnc(OCc3ccccc3)nc21` stands 9.78%. For the compound `Cc1cc(C(F)F)n2ncc(C(=O)NCc3ccccc3C(F)(F)F)c2n1`, the “activity, negative = inhibition” value was -63.8%. As to `Cc1ccc(S(=O)(=O)NCc2ccccc2)cc1`, the “activity, negative = inhibition” value is -8.12%. On the same count and under the same terms, under `N[C@@H](CCCP(=O)(O)O)C(=O)O` stands -6.04%. `COc1ccc(NC(=O)c2ccc(COc3ccccc3)o2)cc1`: the AC50 was 0.251 µM (active). Turning to `CCN(CC)CCOc1ccc2nc(N(C)C)sc2c1`, the “activity, negative = inhibition” value is -10.8%. Regarding `CCCc1ccc(-c2cc(C(=O)NN3CCOCC3)c3ccccc3n2)cc1`, the AC50 is 2.51 µM (active). On the same count and under the same terms, under `COC(=O)c1c(-c2cc(OC)c(OC)c(OC)c2)c2ccnc(OCc3ncccn3)c2c(=O)n1Cc1ccnc(C)c1` stands 12.6 µM (active); under `CCCCCOC(=O)CSc1nnc(-c2ccccc2)c(=O)[nH]1`, 2 µM (active).

For the compound `COCCCNC(=O)/C=C/c1ccc(Cl)cc1`, the AC50 entry is “inactive”. The same measure, in the same setting: under `CC(C)=NOCc1cccc(-c2cc(-c3ccccc3)no2)c1` stands 3.98 µM (active).

For the compound `CC(=O)OCCNC(=O)c1cccnc1`, the “activity, negative = inhibition” value is 13.2%. Consider `CCCc1nc2ccccc2c(C(=O)OCC(=O)Nc2cccc(S(=O)(=O)N3CCOCC3)c2)c1CC`, for which the half-maximal activity concentration (AC50) is 14.1 µM (active).

In the case of `CN1CCN(c2ncnc3ccc(-c4cccc(NS(C)(=O)=O)c4)cc23)CC1`, the activity, negative = inhibition was 22.3% [at 2.29 µM].

Take `Cc1ccccc1CNc1ncnc2c1ncn2[C@@H]1O[C@@H](CO)[C@H](O)[C@@H]1O`: the “activity, negative = inhibition” value was 5.73%. Still for that read-out and setting: under `N=C(N)SCCc1ccc(CCSC(=N)N)cc1` stands 12.5%; under `CN=C(N)/N=C(\N)Nc1cc2ccccc2c2ccccc12`, -14.6% [at 11.4 µM]. `CCOC(=O)c1c(NC(=S)Nc2ccccc2)sc2c1CCN(CCc1ccccc1)C2`: the AC50 was 0.282 µM (active). Take `Cc1ccccc1-c1nccc(NCc2cccs2)n1`: the activity, negative = inhibition is -17.9% [at 2.29 µM]. On to `CCOc1ccc2[nH]c(=O)c(CN(CCc3ccccc3)C(=O)N3CCCC3)cc2c1`, for which the AC50 was 7.94 µM (active). For `c1c[nH]c(CN2CCN(Cc3ncc[nH]3)CC2)n1`, the activity, negative = inhibition is -13% [at 11.4 µM]. For `CSc1nc(N)c2ncn([C@@H]3O[C@@H](COP(=O)(O)OP(=O)(O)O)[C@@H](O)[C@H]3O)c2n1`, the “activity, negative = inhibition” value is 8.4%. `O=C(O)[C@@H](O)[C@@H](O)[C@@H](O[C@H]1O[C@@H](CO)[C@@H](O)[C@@H](O)[C@@H]1O)[C@@H](O)CO`: the activity, negative = inhibition is -14.4% [at 25.6 µM].

Take `N=C(N)SCCSC(=N)N`: the activity, negative = inhibition is -1.93% [at 11.4 µM]. On the same count and under the same terms, under `N#Cc1ccccc1-c1ccc2ncnc(NCCN3CCOCC3)c2c1` stands 2.09% [at 2.29 µM]. On to `CCOc1cc(/C=C2/SC(=O)N(CC(=O)N3CCc4ccccc4C3)C2=O)ccc1OCC(=O)O`, for which the AC50 was 12.6 µM (active). Turning to `O=C(OC1CCN(c2ccc([N+](=O)[O-])cc2)CC1)c1ccccc1`, the concentration at half-maximal activity (AC50) is 0.631 µM (active). The same measure, in the same setting: under `Cc1ccc(S(=O)(=O)CCC(=O)Nc2nc3c(s2)CCCC3)cc1` stands 1.12 µM (active). Same read-out and setting: the same measure for `CN1/C(=C\C(=O)COC(=O)Cn2nnc(-c3ccccc3)n2)C(C)(C)c2ccccc21`: 3.98 µM (active). As to `O=C(c1csnn1)N1CCC2(CCN(Cc3nccs3)CC2)CC1`, the “activity, negative = inhibition” value is 2.1%. Turning to `COCCNc1ccnc(-c2ccccc2CN(C)C)n1`, the activity, negative = inhibition is 0.0079% [at 2.29 µM]. On the same count and under the same terms, the same measure for `c1ccc(CNc2ncncc2-c2cccnc2)cc1`: -3.05% [at 2.29 µM]. Still for that read-out and setting: the same measure for `c1cncc(-c2nc(N3CCNCC3)c3ccccc3n2)c1`: -1.35% [at 2.29 µM]; for `O=C1C[C@@H](O)[C@@H](O)[C@H]2[C@@H]3C(=O)N(C[C@@H]4CCCO4)C(=O)[C@@H]3CC[C@H]12`: 21.7% [at 11.4 µM] and 13.9% [at 11.4 µM]. On the same count and under the same terms, the same measure for `O=C(O)c1cc2c(cc1S(=O)(=O)O)[C@H]1[C@@H]([C@H]3[C@H]2[C@@]2(Cl)C(Cl)=C(Cl)[C@]3(Cl)C2(Cl)Cl)[C@]2(Cl)C(Cl)=C(Cl)[C@@]1(Cl)C2(Cl)Cl`: -16.9% [at 11.4 µM]; for `O=C(C=C1SCCS1)/C=C/c1ccco1`: 6.81%. Regarding `O=C(Cn1ccc([N+](=O)[O-])n1)NCc1cccs1`, the “activity, negative = inhibition” value was -58.8%. As to `CO[C@H]1COC(=O)C/C=C\[C@H](C)COC(=O)[C@@H](C)NC(=O)C/C=C\[C@@H]1C`, the activity, negative = inhibition was -24.8% [at 11.4 µM].

With `O=C(c1cc(C(F)(F)F)cc(C(F)(F)F)c1)N1CCC[C@@]2(CCN(Cc3ccccc3)C2)C1`, the “activity, negative = inhibition” value is 14.9%.
